From PubChem BioAssay
Sampled rows, rich in hits. Any-hit rate of the full collection: about 3%.
IP6K1 inhibitor: blocks human inositol hexakisphosphate kinase 1 | Q92551 | IP6K1 kinase, ADP-Glo luminescence, 2 h; stronger effect = lower value | activity change, % (series mostly up to about 58 µM) | hit rate 0.81% among 140,000 | AID 1645851; in the data active = activity change below about -25%; also: % is scaled to controls: 0 for no effect and ±100 for the full control effect
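ADP-Glo luminescence measures ADP made by human IP6K1 during a 2 h RT reaction with ATP/IP6 (mix at 1.3 mM/130 uM); top library doses 57.5 and 19.1 uM final.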
KDM5B inh: blocks human KDM5B histone demethylase activity. AID 1347165. KDM5B demethylase, FDH-coupled NADH fluorescence (FDH is formaldehyde dehydrogenase). hit rate 2.6% among 220,000. Potency, µM (titrated, usually from 57.7 µM), usual class: inhibitors; also: potency is read from the fitted curve at half-maximal effect; 0% is about no effect; nearly all actives have a fitted effect of over 70% in size
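Coupled FDH/NAD⁺ fluorescence readout. KDM5BΔAP 200 nM final; compound titration, 10 min RT preincubation; substrate mix 12.5 µM H3K4me3, 25 µM 2-OG, 50 µM Fe(II), 100 µM ascorbate, 0.25 mM NAD⁺, 0.25 U/mL FDH; ΔRFU over 30 min.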
SNCA viab count: counter-screen for SNCA expression inhibitors: cell viability. HEK-293-SNCA-luc viability, GF-AFC fluorescence, 24 h. hit rate 0.12% among 150,000. Potency, µM (doses to about 57.1 µM), without a hit: at the top dose activity change, negative = cytotoxicity, most hits filed as cytotoxic;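 also: potency is read from the fitted curve at half-maximal effect; 0% = DMSO-treated cells and -100% = medium-only wells without cells; nearly all actives have a fitted effect of over 30% in size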
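Cytotoxicity counterscreen: after 24 h compound treatment of genome-edited SNCA-luciferase HEK-293 cells, live-cell protease substrate GF-AFC read by fluorescence after 30 min; activity scaled between DMSO (0%) and medium-only (-100%), curves Hill-fitted.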
SNCA expr inhib: reduces expression of the alpha-synuclein gene | Potency, µM (doses to about 57.2 µM), for inactives: at the top dose activity change, negative = inhibition, hits mostly inhibitors | hit rate 0.17% among 140,000 | HEK-293 SNCA-luciferase knock-in, luminescence, 24 h;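 also: potency is read from the fitted curve at half-maximal effect; plate controls were DMSO cells for no effect and cell-free wells for full effect; nearly all actives have a fitted effect of over 45% in size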
* = called active by the depositor; i = inactive; u = inconclusive; x = no result given; [ ] = another dose, or the depositor's remark. Unless noted, calls follow the shape of the dose curve; as a rule, active = well fitted curve in the direction sought with a large enough effect; inconclusive = small, poorly fitted or top-dose-only effect, or another doubt; inactive = no such curve, though single readings can be large; an effect the other way counts as inactive or inconclusive.

SMILES	IP6K1 inhibitor	KDM5B inh	SNCA viab count	SNCA expr inhib
COc1ccc(Cl)cc1-c1ccc2c(c1)C(=O)N1CCN(C(=O)c3ccc(N(C)C)cc3)C[C@@H]1C(=O)N2	0	32µM*	u	u
COCCN1C(=O)c2cccn2CC1CNC(=O)Cc1cccc(F)c1 (stereo not given)	12	i	3%	-11%
COCCNC(=O)C1(C)CN(C)Cc2ccc(Nc3ccccc3)nc21 (stereo not given)	12	i	-4%[87.6 µM]	-15%[87.6 µM]
O=C(NCc1nnc2cc(-c3nc(C4CC4)no3)ccn12)c1ccccc1Cl	36	22µM*	-4%	-29%
O=C1COc2ccc(-c3ccccc3)nc2CN1CCOc1ccccc1	-5	i	2%[87.6 µM]	11%[87.6 µM]
Oc1ccccc1CN1CCNc2cnc(Nc3ccccc3)cc2C1	-16	22µM*	-18%[87.6 µM]	u
NC[C@@](O)(c1ccc(Cl)cc1)c1ccc(-c2cn[nH]c2)cc1	-8	x	24µM*	x
Cc1ccc(C(=O)N2CCC3(CC2)CN(C2CCC2)CC3CO)s1 (stereo not given)	27	u	-1%[12.5 µM]	2%
COCC(=O)N[C@H]1C[C@H]2C(=O)NC[C@@H](CCC(=O)N3CCN(c4ccccn4)CC3)N2C1	-9	25µM*	6%	19%
CN(C)Cc1ccc2c(c1)c(OC(C)(C)C(=O)NCCN1CCOCC1)nn2Cc1ccccc1	-3	22µM*	0%	22%
CCC(C)NC(=O)Cc1csc2nc(C)c(-c3cc(C)n(-c4cc(Cl)ccc4C)n3)c(=O)n12 (stereo not given)	-3	u	u	19%
OCC1CN(c2ncccn2)CC12CCN(Cc1cc(Cl)ccc1F)CC2 (stereo not given)	-4	25µM*	-1%	3%
COc1ccc(C(=O)N2CCc3nc(C4CC4)nc(-c4ccc(OC)cc4)c3C2)cc1	-11	i	-21%	-13%
COc1ccc(CC2CCN(C(=O)c3c(C)noc3-c3ccc4c(c3)OCO4)CC2)cc1	-12	20µM*	14%	-16%
CCOC(=O)c1cc2c(=O)n3ccccc3nc2n(Cc2ccco2)c1=NC(=O)c1c(F)cccc1Cl	-60*	u	u	u
O=C(N1CCCC1)N1CCN(C2CCNCC2)C(=O)C1	10	50µM*	-10%	-17%
COc1ccccc1Nc1ncc2c(n1)CN(C(=O)c1ccc(Oc3ccccc3)cc1)CCN2	-3	u	-28%	u
CCCCOc1ccccc1C1CC(=O)Nc2cc(OC)c(OC)cc21 (stereo not given)	-3	i	-16%	-2%
O=c1cc(N2CCOCC2)oc2c(-c3ccncc3)nccc12	-5	35µM*	-1%[87.6 µM]	-8%[87.6 µM]
O=C(c1cccc2[nH]ccc12)N1CCC2(CC1)N(Cc1cccc(F)c1)C(=O)CS2=O (stereo not given)	-9	18µM*	-2%	1%
C[C@@H]1CN(C(=O)c2ccc3c(c2)CCC3)C[C@]1(C)O	3	i	0%	4%
CC1(C(=O)N2CCN(c3ccccn3)CC2)CCc2cnc(NCc3ccccc3)nc21 (stereo not given)	2	u	-17%[87.6 µM]	u
COc1ccccc1-c1ccc(CN2CCC(NC(=O)Cc3ccc(F)cc3)C2)cc1 (stereo not given)	2	x	-1%[12.5 µM]	u
C=CCn1c(=O)c2cnc(Nc3ccc(N4CCN(C)CC4)cc3)nc2n1-c1cccc(C(C)(C)O)n1	6	x	u	0.48µM*
COc1ccccc1-c1cc(C(=O)NCc2cccnc2)c2c(c1)N(C)CCO2	-10	40µM*	-8%[87.6 µM]	-2%[87.6 µM]
SMILES	IP6K1 inhibitor	KDM5B inh	SNCA viab count	SNCA expr inhib
O=C1CO[C@H]2CN(c3ncccn3)C[C@H]2N1Cc1ccncc1	-1	40µM*	1%[87.6 µM]	6%[87.6 µM]
O=C(CCc1c[nH]c2ccccc12)N(Cc1ccc(F)cc1)C1CC1	x	i	x	x
CC(C)C(=O)N1Cc2ccccc2CC2(CCCCN2Cc2ccncc2)C1 (stereo not given)	-9	i	-4%	-14%
COc1ccc2c(c1)N(S(=O)(=O)c1ccc(F)cc1)C(C)(C)C=C2C	x	i	x	x
O=C(CCc1ccc(CC2CCN(Cc3c[nH]c4ccccc34)CC2)cc1)N1CCCC1	23	x	6%	-17%
COCCNC(=O)c1nc(-c2ccccc2OC)c2cnccn12	0	32µM*	21%[87.6 µM]	12%[87.6 µM]
COc1ccc(CCNC(=O)c2cc(-c3ccccc3F)nc3c2cnn3C)cc1	-1	x	x	x
Cc1ccc(Cl)cc1-n1nc(-c2c(C)nc3scc(CC(=O)N4CCOCC4)n3c2=O)cc1C	25	28µM*	-8%	-13%
CN(C)C[C@@H]1CN(c2ncccn2)C[C@H]1NC(=O)c1cnccn1	20	25µM*	4%	-1%
O=C1c2cc(N3CCOCC3)nc(-c3cccc(O)c3)c2CN1CC(F)(F)F	11	40µM*	-8%[87.6 µM]	-5%[87.6 µM]
COc1cccc(C(=O)NCc2nnc3ccc(-c4ccc(C)cc4)nn23)c1OC	-20	14µM*	-18%	-15%
c1ccc(-c2c3c(ccc4ccccc43)[o+]c3ccc4ccccc4c23)cc1	x	i	x	x
Brc1ccc(-c2noc(CCc3nc4ccccc4[nH]3)n2)cc1	x	i	x	x
O=c1ncn(CC2CC2)c2ccc(-c3ccc4c(c3)OCO4)nc12	0	i	3%[87.6 µM]	106%[87.6 µM]
c1ccc(Oc2ccc(Nc3cnc4ccc(N5CCOCC5)nn34)cc2)cc1	-14	u	7%[87.6 µM]	u
COc1ccc(C(=O)NCC2Cn3cccc3CN2Cc2cccnc2)cc1 (stereo not given)	-15	13µM*	-7%	-17%
CC(C)c1cccc(NC(=O)c2ccc(Cn3ccn4nc5c(c4c3=O)CCCC5)cc2)c1	25	22µM*	1%	-19%
CCC(=O)N1CCC(O)(c2ccccc2)[C@H](N2CCCC2)C1 (stereo not given in full)	18	u	-4%	32%
Cn1cncc1CNC(=O)c1cc(-c2ccc(F)cc2)cc2ncn(C)c12	-5	28µM*	5%[87.6 µM]	-5%[87.6 µM]
COc1ccc(F)cc1-c1cccc(C(=O)NCCNC(=O)Nc2ccc(Cl)cc2)c1	-4	x	-5%	35%
O=C1CC(c2noc(-c3ccoc3)n2)CN1C1CCCCC1 (stereo not given)	0	i	7%	0%
CC1=C[C@@H](CN(C)CCO)[C@H](C(C)C)C[C@H]1Cc1nnc(-c2ccccc2F)o1	-6	i	u	-4%[87.6 µM]
O=C(NCCc1ccc(F)cc1)C1CCN(c2nccc(Nc3ccccc3F)n2)CC1	-3	x	u	-47%
CCOc1cccc(-c2noc(-c3nnn4c3COC(c3ccc(F)cc3)C4)n2)c1 (stereo not given)	-20	u	6%	33%
COCC(=O)Nc1ccc(-c2nc3ccccc3o2)cc1	x	i	x	x
SMILES	IP6K1 inhibitor	KDM5B inh	SNCA viab count	SNCA expr inhib
O=C(c1ccnc2[nH]ccc12)N1CCOCC1	17	126µM*	-2%[87.6 µM]	26%[87.6 µM]
O=[S+]1([O-])NC2(CCN(CC3CCCCC3)CC2)COc2ccccc21	-6	71µM*	-2%	5%
CCN(C(=O)C(=O)c1c(C)n(C)c2ccccc12)c1ccccc1	x	i	x	x
COc1cc(F)cc(-c2ncc3c(n2)OCCN(Cc2ccc(F)cc2F)C3=O)c1	-10	u	-1%[87.6 µM]	67%[87.6 µM]
Cc1cc(CNC(=O)c2cc(-c3ccccc3)cc3c2OCCN3C)no1	-23	40µM*	-9%[87.6 µM]	-21%[87.6 µM]
COc1ccc(CCN2C(=O)O[C@@H]3CN(c4nc(C)cc(C)n4)C[C@@H]32)cc1	21	18µM*	-10%	-7%
COc1ccc(-c2ccnc3nc(CCC4CCCC4)nn23)cc1OC	-6	13µM*	-20%	-28%
